Results on 65 compounds are retold here after PubChem BioAssay AID1239 (SRMLSC, 2008).

Among all 190,000 compounds or so, about 3,100 (1.6%) were called active. The full list was thinned out, with actives kept by preference. A number with no mark means an inactive call. No stated cut-off is given here; in the data, active means fold change above about 3.3; inconclusive means no clear call, values can overlap the other calls; inactive means below that.

A short description of this experiment: NF-kB upregulation, human neuronal cells – cell-based, HTS, primary screen (AID 1239). The note with it: NF-kB reporter expression, at 12.5 µM, stronger effect = higher value.
`O=C(CCc1ccccc1)Nc1ccc(NC(=O)C2CCCCC2)nc1`: the fold change was 1.04.

Regarding `CC(=O)Nc1ccn(Cc2c(F)cccc2Cl)n1`, the fold change was 1.2.

In the case of `O=C(Nc1ccccc1)c1ccc2c(c1)OCO2`, the fold change was 3.31 (active).

For the compound `COc1ccc(CN2CCN(Cc3cn(C)nc3-c3ccccc3)CC2CCO)c(C)c1C` (stereo not given), the fold change was 1.01.

Take `COc1ccc(OC)c(Nc2nc(-c3ccc(O)c(O)c3)cs2)c1`: the fold change was 1.32.

Regarding `C/C(=N\NC(=O)c1ccccc1C)c1ccc(N2CCOCC2)cc1`, the fold change was 1.09.

For `CC(=O)c1ccc(N=C2SCCCN2C(=O)C2CCCCC2)cc1`, the fold change is 1.75.

For `COCC1CCCN(Cc2nc(-c3ccc4c(c3)OCO4)no2)C1` (stereo not given), the fold change is 1.62.

In the case of `Cc1cc(C(=O)N/N=C\C(Br)=C\c2ccccc2)c(C)o1`, the fold change was 1.27.

With `Cc1ccc(-n2cc3ccc([N+](=O)[O-])cc3n2)cc1`, the fold change is 9.31 (active).

As for `Cc1cc(C)nc(NNC2=CC(=O)CC(C)(C)C2)n1`, the fold change was 1.06.

In the case of `Cc1cccc(-n2c(C)cc(/C=N/NC(N)=S)c2C)c1`, the fold change is 1.29.

In the case of `Cc1cc(C)c(OCCN2CC(C)OC(C)C2)c(Br)c1` (stereo not given), the fold change was 1.58.

On to `CCOC(=O)CSc1nnc(-c2ccncc2)o1`, for which the fold change was 1.05.

As for `COc1ccc(-c2ccc(CCC(=O)O)n2-c2ccc(O)cc2)cc1`, the fold change was 0.84.

Take `CCCOc1ccccc1C1CC(=O)Nc2cc3c(cc21)OCO3` (stereo not given): the fold change is 3.71 (active).

With `COCCNC(=S)N1CCC(NC(=O)C23CC4CC(CC(C4)C2)C3)CC1`, the fold change was 0.98.

For the compound `COc1ccc(C(=S)Nc2ccccc2)cc1`, the fold change was 1.98.

For `O=C(NCc1ccccc1)C1CCCN(c2nc3ccsc3c(=O)s2)C1` (stereo not given), the fold change was 1.06.

As to `COc1ccc(N2CCN(C(=O)/C(C#N)=C/c3ccccc3)CC2)cc1`, the fold change is 0.72.

Regarding `Cc1nn2cc(-c3ccc(Cl)cc3)cnc2c1Br`, the fold change was 4.06 (active).

On to `Cc1cc(=O)oc(C)c1C(=O)N1CCCCC1`, for which the fold change was 1.16.

Take `COc1ccc(C(=O)NC(=S)Nc2ccc(N3CCCC3)cc2)cc1OC`: the fold change was 0.99.

For the compound `Cc1ccc2cc3cc(C(=O)N4CCCCCC4)oc3nc2c1`, the fold change is 4.26 (active).

On to `COc1ccc(N2CCN(C(=S)Nc3ccc(S(N)(=O)=O)cc3)CC2)cc1`, for which the fold change was 0.85.

As for `N/C(=N\OC(=O)CC1CCCCC1)c1ccccc1`, the fold change was 1.45.

Regarding `Cc1occc1C(=O)N1CCCc2ccccc21`, the fold change was 1.12.

As to `COc1ccc(/C=N/NC(=O)c2cccc(C(F)(F)F)c2)cc1`, the fold change is 0.86.

Turning to `Cc1ccnc(NC(=O)c2ccc(NC(=O)c3ccco3)cc2)c1`, the fold change is 1.64.

Take `Nc1nc(NCCCN2CCOCC2)nc(Nc2ccccc2)c1[N+](=O)[O-]`: the fold change is 0.82.

For `C/C(=N/OC(=O)c1c(-c2c(F)cccc2Cl)noc1C)c1cnccn1`, the fold change is 1.2.

For the compound `COc1ccc(NC(=S)N2N=CCC2c2ccccc2)cc1` (stereo not given), the fold change is 3.93 (active).

`Cc1cc(C)c2nc(NC(=O)C3CCCO3)sc2c1` (stereo not given): the fold change was 6.22 (active).

As for `Brc1ccc(-c2nnc(-c3ccccc3)o2)o1`, the fold change is 3.89 (active).

For the compound `CCN(CC(=O)Nc1ccc(Cl)c(S(=O)(=O)N(C)C)c1)Cc1nc2ccccc2c(=O)[nH]1`, the fold change was 0.79.

As to `O=C(O)/C=C/c1cn(-c2ccccc2)nc1-c1cccs1`, the fold change was 1.14.

Take `CSc1ccccc1C(=O)NCc1ccccc1`: the fold change is 1.09.

Consider `C/C(=N\Nc1ncc(Cl)cc1Cl)c1cccs1`, for which the fold change was 4.91 (active).

With `Nc1ccc(C(=O)NCc2ccccc2)cc1`, the fold change was 1.

With `CN(c1ccc(C(=O)NCc2ccccn2)cc1)S(C)(=O)=O`, the fold change was 1.11.

Consider `NC(=O)Cn1nc([N+](=O)[O-])nc1Oc1ccc(Br)cc1`, for which the fold change is 0.99.

Regarding `COc1ccc(-c2nc3cnccn3c2NC(C)(C)CC(C)(C)C)cc1O`, the fold change is 0.68.

On to `O=C(O)c1cccc(N=NN2CCCCCC2)c1`, for which the fold change was 5.59 (active).

For the compound `O=C(c1cc(-c2ccccc2O)on1)N1CCCC1`, the fold change was 2.02.

Regarding `Cc1nc2ccc(NC(=O)C(F)(F)F)cc2o1`, the fold change was 0.91.

Regarding `COc1ccc(C(=O)Nc2ccc3c(c2)OCO3)cc1OC`, the fold change was 2.06.

For the compound `Cc1cc(C)nc(N2CCC(C(=O)Nc3ccc4c(c3)OCCO4)CC2)n1`, the fold change is 1.22.

`COc1ccc(-c2nc(-c3ccccc3)no2)c(OC)c1`: the fold change was 1.5.

With `COc1ccccc1-n1ccnc1SCC(=O)NC(C)(C)C`, the fold change was 1.09.

In the case of `O=C(COc1cccc2ccccc12)Nc1cc(S(=O)(=O)N2CCOCC2)ccc1N1CCOCC1`, the fold change is 0.47.

Turning to `CCOc1ncccc1C(=O)OCc1cn2cc(Cl)ccc2n1`, the fold change is 1.18.

`COc1ccc(-n2ncc3c(N4CCc5ccccc54)ncnc32)cc1`: the fold change is 0.87.

With `CCn1nc(C)cc1C(=O)N1CCCC(C(=O)c2cccc(OC)c2)C1` (stereo not given), the fold change is 1.1.

As to `CCN(C(=O)COC(=O)c1ccc(COc2ccc3c(C)cc(=O)oc3c2)cc1)C1CCS(=O)(=O)C1` (stereo not given), the fold change was 1.19.

With `O=C(Nc1ccn(Cc2ccc(F)cc2)n1)c1ccncc1`, the fold change is 1.08.

For `CCN(CC)c1ccc2oc(=O)c(C)nc2c1`, the fold change is 0.65.

Regarding `COc1ccc(OC)c(/C=C/C(=O)OCC(=O)Nc2ccc3c(c2)OCCO3)c1`, the fold change is 1.

Regarding `NS(=O)(=O)c1cc(C(=O)NCCOc2ccccc2)c(Cl)cc1Cl`, the fold change is 0.66.

With `O=C(N/N=C/C=C/c1ccco1)c1cccs1`, the fold change is 1.09.

`Cc1nc2cc(NC(=O)NCc3ccccc3)ccc2o1`: the fold change is 1.54.

Take `Cc1cccc2c(=O)n3c(nc12)CCCCC3`: the fold change is 1.11.

With `COc1cc(OC)cc(C(=O)OCC(=O)Nc2ccc(F)cc2F)c1`, the fold change is 1.18.

For the compound `Cn1c(-c2ccco2)nc2cc3ccccc3cc21`, the fold change was 6.6 (active).

Regarding `O=C(Nc1ccc(Oc2ccccc2)cc1)c1ccco1`, the fold change was 4.89 (active).

For `COc1ccc(N2C(=O)C(Cc3ccccc3)NC2=S)cc1` (stereo not given), the fold change was 1.19.
